Records with an inconclusive call do not appear. The source made the active and inactive calls. Calls come from the whole dose curve; as a rule, active = well fitted curve in the direction sought with a large enough effect (not every such curve was filed as active); inconclusive = small, poorly fitted or top-dose-only effect, or effect the other way, or another doubt; inactive = no such curve, though single readings can be large or run the other way.
test: Cell viability assay for measurement of the protective activity of small molecules against cell death caused by Zika virus infection in human neural progenitor cells (hNPCs); details: hNPC ZIKV-induced death protection, ATP luminescence, 72 h; series mostly up to 46.1 µM
From the text: National Center for Advancing Translational Sciences [NCATS] Johns Hopkins University School of Medicine Florida State University Assay Overview: Zika virus infection causes cell death in certain cell types including human neural progenitor cells (hNPCs), astrocytes, and astrocytoma cell line (SNB-19). This cell viability assay measures the ATP content (level) in human neural progenitor cells (hNPCs) using a luminescence readout that is proportional to viable cell numbers. Decrease in the luminescence signal after Zika virus infection indicates the cell death caused by Zika virus. Small molecule inhibitors […] the decreased luminescence signal after Zika virus infection, indicating the protective effect of that small molecule on the cell death caused by Zika virus infection. This observed protective effect of small molecules against Zika virus induced cell death may result from inhibition of virus replication or cellular response to the virus infection.
Assay Protocol Summary: The medium for hNPCs consists of DMEM/F12, N2 supplement (ThermoFisher, Cat.# 17502048), NEAA (ThermoFisher, Cat. # 11140050), 2 ug/ml heparin, 2 uM cyclopamine, and B27 (ThermoFisher, Cat. # 17504044). The ATP content assay kit (PerkinElmer, Cat.# 6016731) was used to determine cell viability. The reagent was reconstituted and prepared as described by the manufacturer. Cells were seeded in 384- or 1536-well assay plates and cultured at 37 C with 5% CO2 for 16 to 20 hours. The typical cell seeding density in the 1536-well plate assay is 350 cells/well in 3 ul medium for hNPCs in the tissue cultured treated/PDL coated plates. Compounds were added to cells and incubated for one hour before addition of ZIKV solution to cells (2 FFU/cell). After incubation at 37 C with 5% CO2 for 72 hours, the reagent mixture of the ATP content assay kit was added to each well, followed by incubation at room temperature for 10 minutes. The luminescence intensity of the assay plates was measured using a ViewLux plate reader (PerkinElmer). […] The percentage inhibitions of the decreased cell viability by small molecule inhibitors were then calculated.

| SMILES | outcome |
| --- | --- |
| Cc1c(NC(=O)c2ccc(C(C)(C)C)cc2)cccc1-c1cn(C)c(=O)c(Nc2ccc(C(=O)N3CCOCC3)cc2)n1 | inactive |
| CC(=Cc1ccccc1)C=C1SC(=S)N(CC(=O)O)C1=O | inactive |
| CC(C(=O)O)c1ccc2c(c1)[nH]c1ccc(Cl)cc12 (stereo not given) | inactive |
| COCCn1c2c([n+](Cc3cnccn3)c1C)C(=O)c1ccccc1C2=O | inactive |
| Nc1ccc(O)c(C(=O)O)c1 | inactive |
| COc1cc2nc(-c3ccc(N4CCN(C)CC4)cc3)nc(NCCN3CCOCC3)c2cc1OC | inactive |
| COc1ccc(-c2coc3cc(O)ccc3c2=O)cc1 | inactive |
| CN1CC(=O)N/C1=N/C(=O)Nc1cccc(Cl)c1 | inactive |
| Nc1cc(C(F)(F)F)ccc1S | inactive |
| CNC(=O)c1ccccc1Sc1ccc2c(/C=C/c3ccccn3)n[nH]c2c1 | inactive |
| O=C(Nc1ccc(C(=O)O)c(O)c1)c1ccccc1 | inactive |
| Cc1nc(N)sc1-c1ccnc(Nc2ccc(N3CCOCC3)cc2)n1 | inactive |
| COc1cc2nc(N3CCN(C(=O)C4CCCO4)CC3)nc(N)c2cc1OC (stereo not given) | inactive |
| CCCCC1C(=O)N(c2ccccc2)N(c2ccc(O)cc2)C1=O (stereo not given) | inactive |
| C/C(=N\O)c1ccc(OCC(=O)N2CCCCC2)cc1 | inactive |
| Cc1cccc(/C=C/c2ccccc2)n1 | inactive |
| N[C@H](CSC(c1ccccc1)(c1ccccc1)c1ccccc1)C(=O)O | inactive |
| CCCC(=O)OC[C@@H](OC(=O)CCC)[C@@H](OC(=O)CCC)[C@H](Cn1c2nc(=O)[nH]c(=O)c-2nc2cc(C)c(C)cc21)OC(=O)CCC | inactive |
| CS(=O)(=O)c1ccc(-c2cn3ccccc3n2)cc1 | inactive |
| CC(C)(C)COc1ccc(-n2cc(C(=O)O)cn2)cc1C#N | inactive |

| SMILES | outcome |
| --- | --- |
| [O-][n+]1ccccc1SSc1cccc[n+]1[O-] | inactive |
| COc1ccc(-c2cc(=S)ss2)cc1 | inactive |
| Cc1cc(O)c2c(c1)C(=O)c1cc(O)cc(O)c1C2=O | inactive |
| O=C(O)[C@@H](c1ccc(OCc2ccc3ccccc3n2)cc1)C1CCCC1 | inactive |
| COc1ccc(CC2=NN3C([C@@H](CCc4ccccc4)[C@@H](C)O)=NC(C)C3C(=O)N2)cc1OC (stereo not given in full) | inactive |
| CC(C)Oc1ccc2c(=O)c(-c3ccccc3)coc2c1 | inactive |
| CC1(C)OC2=C(C(=O)c3ccccc3C2=O)[C@H](NCc2ccccc2)[C@H]1O | inactive |
| O=C1c2ccccc2-[n+]2ccc3c([nH]c4ccccc43)c21 | inactive |
| NC(N)=NN=C(/C=C/c1ccc([N+](=O)[O-])o1)/C=C/c1ccc([N+](=O)[O-])o1 | inactive |
| CN(C)c1ccc2cc(C(=O)N[C@@H](CCCN=C(N)CCl)C(=O)NCc3ccccc3)ccc2c1 | inactive |
| O=c1cc(-c2ccccc2)oc2cc(O)c(O)c(O)c12 | inactive |
| CC1(C)Cc2c(sc(NC(=S)NC(=O)c3ccccc3)c2C(=O)O)CO1 | inactive |
| O=C1c2ccccc2C(=O)c2c1ccc(O)c2O | inactive |
| C=CCCCCCCCCC(=O)O | inactive |
| CC(=O)OC(C)OC(=O)C(C)c1ccc(-c2ccccc2)c(F)c1 (stereo not given) | inactive |
| CCC(C)SSc1ncc[nH]1 (stereo not given) | inactive |
| CCCCCNC(=O)N1CCC(CN(Cc2ccc(Cl)cc2)Cc2ccc([N+](=O)[O-])s2)C1 (stereo not given) | inactive |
| CC1=C(CO)C(=O)O[C@@H]([C@@H](C)[C@H]2CC[C@H]3[C@@H]4C[C@H]5O[C@]56[C@@H](O)C=CC(=O)[C@]6(C)[C@@H]4CC[C@]23C)C1 | inactive |
| O=c1c(-c2ccc(O)cc2)coc2cc(O)ccc12 | inactive |
| Cc1csc(NC(=O)c2sc3nc4c(c(C(F)(F)F)c3c2N)CCC4)n1 | inactive |
